Test [1] is described as follows: qHTS assay for small molecule agonists of the p53 signaling pathway - cell viability (AID 651633; calls by dose curve; note: nearly all actives have a fitted effect of over 30% in size; note: potency is the fitted concentration of half-maximal effect). In short, it runs like this:
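p53RE-bla cells, seeded at 4,000 per well and rested 5 h at 37 C/5% CO2, received compounds in DMSO for 16 h at 37 C. CellTiter-Glo was then added, and luminescence was read after 30 min at room temperature to gauge cytotoxicity.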
(In general: In qHTS, concentration-response curves come from the screen itself.)

A short description of test [2]: qHTS assay for small molecule disruptors of the mitochondrial membrane potential - cell viability (AID 720634; calls by dose curve;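 note: human HepG2 liver cancer cells; series mostly up to about 83 µM; nearly all actives have a fitted effect of over 20% in size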). Summed up:
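After overnight attachment at 37 C, HepG2 cells received compound or DMSO vehicle for 1 hr. Viability is then taken from ATP-driven luminescence following a 30 min room-temperature CellTiter-Glo step.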

The nature of test [3]: qHTS assay for small molecule disruptors of the mitochondrial membrane potential (AID 720635). Note: potency is the fitted concentration of half-maximal effect. Summed up: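 HepG2 cells (2,000/well) attached overnight at 37C, then took compound for 1 hr at 37C, 5% CO2. Mito-MPS dye was added for 30 min; fluorescence was read at 490/535 nm (monomers) and 540/590 nm (aggregates).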
The nature of test [4]: qHTS assay to test for compound auto fluorescence at 590 nm (red) in HepG2 cells (AID 720674). In short, it runs like this: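 Intrinsic compound fluorescence in the red window (Ex/Em 540/590 nm) is measured in attached HepG2 cells exposed for 1 hr, DMSO vehicle as baseline, benchmarked to Rose Bengal sodium.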
Test [5] can be described thus: qHTS assay to test for compound auto fluorescence at 535 nm (green) in HepG2 cells (AID 720675).
Test [6] in a line: qHTS assay to test for compound auto fluorescence at 460 nm (blue) in HEK293 cells (AID 720678). Summed up:
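After cell attachment (4-5 hr, 37C), compounds were pinned onto HEK293 monolayers in 10% dialyzed FBS medium. The blue channel (405/460 nm) was read following overnight culture. Equivalency was calculated against triamterene.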

Test [7] is described as follows: qHTS assay to test for compound auto fluorescence at 590 nm (red) in HEK293 cells (AID 720679). Summed up: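 Plates of HEK293 cells (10% dialyzed FBS) are treated with 23 nL compound or DMSO vehicle after a 4-5 hr attachment period, incubated overnight at 37C, and read for red fluorescence at 540/590nm.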
A short description of test [8]: qHTS assay for small molecules that induce genotoxicity in human embryonic kidney cells expressing luciferase-tagged ATAD5 (AID 651632). Note: nearly all actives have a fitted effect of over 15% in size. Note: potency is the fitted concentration of half-maximal effect. In short, it runs like this: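 Increased luciferase signal from ATAD5-tagged reporter cells indicates DNA-damage-driven ATAD5 induction. HEK293T cells are treated for 16 hr at 37C before detection with Amplite.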
The nature of test [9]: qHTS assay for small molecules that induce genotoxicity in human embryonic kidney cells expressing luciferase-tagged ATAD5 - cell viability (AID 651634; calls by dose curve; note: nearly all actives have a fitted effect of over 25% in size; note: potency is the fitted concentration of half-maximal effect). Summed up:
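Cytotoxicity counterscreen in HEK293T cells bearing an ATAD5-luciferase reporter: live-cell protease activity measured by CellTiter-Fluor fluorescence after 15.5 hr compound exposure.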

Test [10] in a line: qHTS assay for small molecule agonists of the p53 signaling pathway (AID 651631; calls by dose curve; note: nearly all actives have a fitted effect of over 15% in size). In short, it runs like this: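 Quantitative high-throughput format: 4,000 p53RE-bla HCT-116 cells/well, 5 h pre-incubation, 16 h compound exposure at 37 °C, 2 h room-temperature substrate step, fluorescence intensity measured.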

The structures appear in SMILES notation. Values joined by “and” are separate entries in the source; they are usually repeats but may differ in a detail not shown here. Identical values can stand only once. Results filed as inconclusive are left out. More than one record can exist for a structure, and the calls need not agree. Active and inactive are the calls of the source. Unless noted, calls come from the whole dose curve; as a rule, active = well fitted curve in the direction sought with a large enough effect in the repeat runs; inconclusive = weak or mixed curves; inactive = no such curve, though single readings can be large; an effect the other way counts as inactive or inconclusive.

With `O=c1c(-c2ccc(O)cc2)coc2cc(O)cc(O)c12`, the Potency result in test [1] and in [2] was “inactive” throughout. The Potency in test [3] is 5.96 µM (active) and 1.07 µM (active) and 8.63 µM (active). The result in [4], in [5], in [6] and in test [7] was inactive.

With `CCn1cc(C(=O)O)c(=O)c2ccc(C)nc21`, the Potency result in test [8], in [2] and in [3] was “inactive” in each case. The call in test [4], in test [5], in test [6] and in [7] was inactive.

Take `CCCCOC(=O)CCCCCCCCC(=O)OCCCC`: the Potency result in test [8], in [1], in test [9], in [2] and in [3] was “inactive” in each case. Further, the call in [4], in test [5], in [6] and in test [7] was inactive.

Consider `N[C@@H](Cc1c[nH]c2ccc(O)cc12)C(=O)O`, for which the Potency entry in test [8], in [1], in test [9] and in test [2] was “inactive” each time. Also, the Potency in test [3] was 26.6 µM (active) and 941 nM (active). In addition, the compound was classed as inactive in test [4], in test [5], in test [6] and in test [7].

For the compound `Cc1cnc(NC(=O)C2=C(O)c3ccccc3S(=O)(=O)N2C)s1`, the Potency entry in [10], in test [8], in [1] and in test [2] was “inactive” in each case. Moreover, the compound was called inactive in [4], in test [5], in test [6] and in test [7].

On to `Cc1c(N(C)C)c(=O)n(-c2ccccc2)n1C`, for which the Potency entry in test [8], in test [1], in [9], in test [2] and in test [3] was “inactive” throughout. Besides, the result in [4], in [5], in test [6] and in test [7] was inactive.

For `C[C@]12CC[C@@H]3c4ccc(O)cc4CC[C@H]3[C@@H]1CCC2=O`, the Potency result in test [9] and in test [2] was “inactive” in each case. Further, the Potency in test [3] was 13.3 µM (active) and 6.87 µM (active). In addition, the compound was classed as inactive in [4], in [5], in [6] and in [7].

On to `NC(=O)N1c2ccccc2C=Cc2ccccc21`, for which the Potency result in test [8], in test [1], in test [9], in test [2] and in test [3] was “inactive” throughout. Further, the compound was called inactive in test [4], in [5], in [6] and in test [7].

`NCCNc1cccc2ccccc12`: the Potency result in test [8], in test [1], in test [9] and in test [2] was “inactive” each time. For the same compound, the call in test [4], in test [5], in test [6] and in test [7] was inactive.

As for `COc1cc(O)c(C(=O)c2ccccc2)cc1S(=O)(=O)O`, the Potency entry in test [8], in test [1], in test [9], in test [2] and in [3] was “inactive” throughout. Further, the compound was classed as inactive in test [4], in test [5], in [6] and in test [7].

Turning to `O=C(OCc1ccccc1)c1ccccc1`, the Potency result in test [8], in [1], in test [9], in test [2] and in test [3] was “inactive” in each case. Also, the compound was called inactive in test [4], in [5], in test [6] and in [7].

Regarding `CCc1cc(C(N)=S)ccn1`, the Potency result in test [10], in [1], in [9], in [2] and in test [3] was “inactive” in each case. Moreover, the result in [4], in [5], in test [6] and in [7] was inactive.

For `c1ccc2[nH]c(-c3cscn3)nc2c1`, the Potency entry in test [1], in [9] and in [2] was “inactive” each time. In addition, the outcome in test [4], in test [5], in [6] and in [7] was inactive.

`CC(=O)/C=C/C1=C(C)CCCC1(C)C`: the Potency result in test [8], in test [1], in test [9] and in test [2] was “inactive” each time. Also, the outcome in test [4], in test [5], in test [6] and in test [7] was inactive.

With `N[C@@H](Cc1c[nH]c2ccccc12)C(=O)O`, the Potency entry in [1], in [9], in test [2] and in test [3] was “inactive” each time. For the same compound, the result in test [4], in [5], in test [6] and in test [7] was inactive.

With `Nc1ccc(N=Nc2ccccc2)c(N)n1`, the Potency was 11.9 µM (active) and 8.68 µM (active) and 9.69 µM (active) in test [8]; 23.7 µM (active) and 54.8 µM (active) in test [9]; 10.6 µM (active) and 30.8 µM (active) and 19.3 µM (active) in [3]. Also, the Potency entry in test [1] and in [2] was “inactive” each time. Besides, the compound was called inactive in test [4], in test [5], in test [6] and in test [7].

Take `CC1=C(/C=C/C(C)=C/C=C/C(C)=C/C(=O)O)C(C)(C)CCC1`: the Potency entry in [8], in test [9] and in test [2] was “inactive” in each case. The Potency entry in [1] is “inactive and 68.7 µM (active)”; in [3], “inactive and 27.3 µM (active)”. For the same compound, the compound was called inactive in test [4], in test [5], in test [6] and in test [7].

Regarding `O=C(O)CN(CC(=O)O)CC(=O)O`, the Potency entry in test [10], in [8], in [1] and in test [9] was “inactive” in each case. Moreover, the call in [4], in test [5], in [6] and in [7] was inactive.

Regarding `CC(C)(C)CC(C)(C)c1ccc(O)c(-n2nc3ccccc3n2)c1`, the Potency result in test [8], in [9] and in test [2] was “inactive” each time. Further, the Potency in test [1] was 49.2 µM (active) and 48.6 µM (active); in test [3], 10.6 µM (active) and 24.7 µM (active) and 30.6 µM (active). The call in test [4], in test [5], in test [6] and in test [7] was inactive.

For the compound `COc1cc2c(c(OC)c1OC)-c1ccc(OC)c(=O)cc1[C@@H](NC(C)=O)CC2`, the Potency in test [8] was 266 nM (active) and 48 nM (active) and 54.5 nM (active); in test [9] it was 335 nM (active) and 9.6 nM (active) and 7.7 nM (active); in test [3], 3.35 µM (active) and 1.52 µM (active) and 1.37 µM (active). Further, the Potency result in test [1] and in test [2] was “inactive” throughout. The compound was called inactive in test [4], in test [5], in test [6] and in test [7].

On to `CC(C)(C)NCC(O)c1ccc(O)c(CO)c1` (configuration not stated), for which the Potency entry in [10], in [8], in test [1], in test [2] and in test [3] was “inactive” throughout. Besides, the call in test [4], in [5], in test [6] and in test [7] was inactive.

With `O=C1OC(c2ccc(O)cc2)(c2ccc(O)cc2)c2ccccc21`, the Potency result in [8], in test [1], in [9] and in test [2] was “inactive” each time. Also, the Potency in test [3] was 21.1 µM (active) and 48.2 µM (active) and 68.6 µM (active). For the same compound, the compound was called inactive in test [4], in [5], in test [6] and in [7].

Turning to `CN/C(=C\[N+](=O)[O-])NCCSCc1ccc(CN(C)C)o1`, the Potency entry in test [10], in test [8], in [1], in test [2] and in [3] was “inactive” throughout. Besides, the result in test [4], in test [5], in test [6] and in [7] was inactive.

As to `NC(N)=NC(N)=NCCc1ccccc1`, the Potency result in test [8], in test [1], in [9], in test [2] and in [3] was “inactive” in each case. The compound was called inactive in test [4], in [5], in [6] and in test [7].

`CCCCCCCCCCCCCCCCCC(=O)OCC(O)CO` (configuration not stated): the Potency entry in test [8], in [1], in [9], in test [2] and in test [3] was “inactive” each time. For the same compound, the compound was classed as inactive in [4], in test [5], in test [6] and in test [7].

Values taken from PubChem BioAssay (Tox21).
